This passage reports outcome and AC50 results from PubChem BioAssay (EPA / NIEHS).

Several values for one entry are separate records, joined by “and”; a condition that tells them apart may be missing. Identical values can stand only once. Results filed as inconclusive are left out. Activity calls are given as the source filed them. Rule for the calls, unless noted: active = hit-call score of the fitted dose curve at least 0.9, where 1 is the maximum; inactive = score below 0.9.

Assay [1] can be described thus: CEETOX_H295R_MTT_cell_viability: Viability Assessment in the CeeTox HT-H295R MTT Assay (AID 2283718). The procedure, abridged: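 Human H295R adrenal cells, prestimulated 48 h with 10 uM forskolin, were exposed 48 h to chemicals in 0.1% DMSO. Viability was measured in the same wells by MTT (0.5 mg/ml, 4 h, 37 C), absorbance 570/650 nm, as percent of controls.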
The target of assay [2] is Estrogen receptor (Homo sapiens) + Estrogen receptor beta (Homo sapiens) (UniProt P03372+Q92731). In words: OT_ER_ERaERb_1440: Odyssey Thera (OT) 24-hour HEK293T Protein-Complementation Assay for Estrogen Receptor-alpha/-beta Homodimer (AID 2283356; active = hit-call score of the fitted dose curve at least 0.9, where 1 is the maximum;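 note: heteromer of ER alpha and ER beta binding domains; hits raise reporter fluorescence and both agonists and antagonists give an increase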). The procedure, abridged: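 HEK293T stably expressing a PCA of ER alpha LBD (aa 310-547) and ER beta LBD (aa 263-489). After 24 h compound exposure, mean fluorescence intensity in nucleus (agonists) or nucleus and cytoplasm (antagonists) measured by laser scanning cytometry versus vehicle.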

Assay [3] addresses Estrogen receptor beta (Homo sapiens) (UniProt Q92731). In words: OT_ER_ERbERb_0480: Odyssey Thera (OT) 8-hour HEK293T Protein-Complementation Assay for Estrogen Receptor-beta/-beta Homodimer (AID 2283357; active = hit-call score of the fitted dose curve at least 0.9, where 1 is the maximum;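 note: active means signal gain over DMSO baseline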). In outline: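 Homodimerization of ER-beta LBD measured by protein-fragment complementation in HEK293T; 8 h dosing; fixed, Draq5 counterstain; fluorescence intensity gain over DMSO baseline, positive fitting direction; laser scanning cytometry.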

Assay [4] has as its target Nuclear receptor subfamily 1 group I member 2 (Homo sapiens) (UniProt O75469). In words: NVS_NR_hPXR: NovaScreen (NVS) Nuclear Receptor Binding Assay for human Pregnane X Receptor (PXR) (AID 2283365; active = hit-call score of the fitted dose curve at least 0.9, where 1 is the maximum;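 note: a drop in FRET signal versus DMSO baseline means the compound binds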). The procedure, abridged: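 Cell-free TR-FRET binding assay with extracted human PXR protein, read 2 h after dosing. Primary screen run in duplicate at 25 uM, actives followed in concentration series; loss of signal fitted against DMSO baseline.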

The target of assay [5] is Peroxisome proliferator-activated receptor gamma (Homo sapiens) (UniProt P37231). Put plainly: NVS_NR_hPPARg: NovaScreen (NVS) Nuclear Receptor Binding Assay for human Peroxisome Proliferator-activated Receptor gamma (PPARg) (AID 2283370; active = hit-call score of the fitted dose curve at least 0.9, where 1 is the maximum). The procedure, abridged: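 Cell-free fluorescence polarization binding to human PPARg protein, read 2 h after dosing. Primary screen in duplicate at 25 uM, actives followed in concentration series; loss of signal relative to DMSO scored.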

The target in assay [6] is Estrogen receptor beta (Homo sapiens) (UniProt Q92731). In words: OT_ER_ERbERb_1440: Odyssey Thera (OT) 24-hour HEK293T Protein-Complementation Assay for Estrogen Receptor-beta/-beta Homodimer (AID 2283380; active = hit-call score of the fitted dose curve at least 0.9, where 1 is the maximum;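 note: scored as signal increase over DMSO baseline for both agonists and antagonists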). The procedure, abridged:
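HEK293T cells stably expressing ER beta LBD (aa 310-547) homodimer fragment-complementation reporter, dosed 24 h. Cells formaldehyde-fixed, Draq5-stained; gain in nuclear (agonist) or nuclear plus cytoplasmic (antagonist) fluorescence versus DMSO read by laser scanning cytometry.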

The target of assay [7] is Retinoic acid receptor RXR-alpha (Homo sapiens) (UniProt P19793). In words: OT_NURR1_NURR1RXRa_1440: Odyssey Thera (OT) 24-hour HEK293T Protein Complementation Assay for Nurr1/retinoid X receptor (RXR) (AID 2283386; active = hit-call score of the fitted dose curve at least 0.9, where 1 is the maximum). In outline: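 Fluorescence PCA read-out; HEK293T; 24 h post-dose; bait/prey fused to reporter fragments; gain-of-signal fit vs DMSO negative control.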
The target in assay [8] is human Norepinephrine Transporter (NET), SLC6A2 (gene 6530) (UniProt P23975). Put plainly: NVS_TR_hNET: NovaScreen (NVS) Transporter Assay for human Norepinephrine Transporter (NET) (AID 2283377; active = hit-call score of the fitted dose curve at least 0.9, where 1 is the maximum;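 note: cell-free membrane protein extracted from CHO cells expressing human NET; displacement of radioligand from human NET seen as loss of scintillation signal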). In outline:
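CHO cell extracts expressing the transporter; tritiated or iodinated tracer displaced competitively; filtration plus scintillation readout at 1 h. Single-point duplicates at 25 uM, concentration series for follow-up; activity = signal drop relative to DMSO.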

Assay [9] in a line: STM_H9_OrnCyssISnorm_ratio: Stemina devTOX quickPredict H9 human embryonic stem cell (hESC)-based Assay for Ornithine (ORN):Cystine (CYSS) Ratio (AID 2283714; active = hit-call score of the fitted dose curve at least 0.9, where 1 is the maximum). The procedure, abridged: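 UPLC-HRMS of spent media: ORN/CYSS ratio of internal-standard-normalized percentages, DMSO (0.1%) baseline. Pluripotent H9 hESCs, 72h exposure, daily re-dosing with fresh media; last 24h media collected.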

Assay [10] is described as follows: ATG_PPRE_CIS: Attagene CIS-FACTORIAL HepG2 Assay for human Peroxisome Proliferator-activated Response Element (PPRE) (AID 2282958). The note with it: HepG2 PPRE cis-element reporter, Attagene transcription factor profiling; actives raise or lower the signal. The procedure, abridged: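 Measured endpoint: PPRE-controlled reporter mRNA, detected by RT-PCR and capillary electrophoresis fluorescence, from transiently transfected HepG2 cells 24 h after dosing. Curves fitted in both directions using DMSO baseline.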

The subject of assay [11] is Sodium/Iodide Symporter (NIS), SLC5A5 (gene 6528). Put plainly: CPHEA_Stoker_NIS_Inhibition_RAIU: CPHEA's Radioactive Iodide Uptake (RAIU) Assay for Sodium/Iodide Symporter (NIS) Inhibition, Stoker and Laws Labs (AID 2283841; active = hit-call score of the fitted dose curve at least 0.9, where 1 is the maximum). In outline: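 Iodide uptake through human NIS is measured in an engineered HEK293T line. Cells take up 125I (329pM final) for 2 hours at room temperature alongside chemicals at 0.001–100uM. Retained radioactivity is counted, and the signal is expressed against DMSO controls.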

Read-out in assay [12]: Secreted IgG (sIgG), gene 3500
In words: BSK_BT_sIgG: BioMAP Diversity Plus: BT Assay for Secreted IgG (sIgG) Biomarker Activity (AID 2284226). Particulars: primary human B cells with PBMC. In outline:
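Human B cell/PBMC co-culture; compound exposure 24 h; sIgG by ELISA; gain-of-signal fit vs DMSO baseline.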

The nature of assay [13]: BSK_BT_Bcell_Proliferation: Viability Assessment in the BioMAP Diversity Plus: BT Assay for B cell Proliferation (AID 2284227). Particulars: primary human B cells with PBMC. In outline: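 SRB-based protein staining (0.1% SRB after 10% TCA fixation, 560 nm) quantifies proliferation in human B cells co-cultured with PBMC, 72 h post-dosing, with signal gain scored relative to DMSO negative control.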

Read-out in assay [14]: Interleukin 17A (IL17A), IL17A (gene 3605)
Put plainly: BSK_BT_xIL17A: BioMAP Diversity Plus: BT Assay for Interleukin 17A (IL17A) Biomarker Activity (AID 2284229). Particulars: primary human B cells with PBMC. The procedure, abridged:
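Co-culture of human B cells and PBMC, dosed for 24 h in 96-well format. Secreted IL-17A measured with Luminex xMAP; gain-direction fitting against DMSO as baseline.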

Read-out in assay [15]: Vascular cell adhesion molecule 1 (VCAM1), VCAM1 (gene 7412)
Put plainly: BSK_MyoF_VCAM1: BioMAP Diversity Plus: MyoF Assay for Vascular cell adhesion molecule 1 (VCAM1) Biomarker Activity (AID 2284231). Particulars: primary human lung fibroblasts. In outline: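 Primary human lung fibroblasts (BioMAP MyoF system) dosed with chemical, VCAM-1 measured by ELISA 24 hours later. Fitted in the positive direction against DMSO; parallel SRB staining assessed cytotoxicity.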

Read-out in assay [16]: Collagen I, COL1A1 (gene 1277)
In words: BSK_MyoF_CollagenI: BioMAP Diversity Plus: MyoF Assay for Collagen I Biomarker Activity (AID 2284238). Particulars: primary human lung fibroblasts. In outline:
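Primary human lung fibroblasts (MyoF system) treated 24 h; Collagen I quantified by ELISA and fitted in positive direction against DMSO. Parallel SRB total-protein staining assessed overt cytotoxicity.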

Read-out in assay [17]: Collagen III, COL3A1 (gene 1281)
In words: BSK_MyoF_CollagenIII: BioMAP Diversity Plus: MyoF Assay for Collagen III Biomarker Activity (AID 2284239). The note with it: primary human lung fibroblasts. The procedure, abridged: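 Primary human lung fibroblasts (BioMAP MyoF system) exposed 24 h. Collagen III measured by ELISA; positive-direction fit relative to DMSO.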

Read-out in assay [18]: Actin alpha 1 (ACTA1), ACTA1 (gene 58)
Put plainly: BSK_MyoF_ACTA1: BioMAP Diversity Plus: MyoF Assay for Actin alpha 1 (ACTA1) Biomarker Activity (AID 2284244). The note with it: primary human lung fibroblasts. In outline:
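ELISA read-out of a-SMA in primary human lung fibroblast cultures, 24 h post-dosing. Activity scored in the positive direction versus DMSO baseline.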

Read-out in assay [19]: Interleukin 2 (IL2), IL2 (gene 3558)
In words: BSK_BT_xIL2: BioMAP Diversity Plus: BT Assay for Interleukin 2 (IL2) Biomarker Activity (AID 2284245). The note with it: primary human B cells with PBMC. In outline:
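Readout: supernatant IL-2 via Luminex xMAP after 24 h chemical dosing of a B cell/PBMC primary human co-culture. DMSO serves as negative control and baseline; increases in signal were fitted.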

Read-out in assay [20]: Basic fibroblast growth factor (bFGF), FGF2 (gene 2247)
Put plainly: BSK_MyoF_bFGF: BioMAP Diversity Plus: MyoF Assay for Basic fibroblast growth factor (bFGF) Biomarker Activity (AID 2284246). Particulars: primary human lung fibroblasts. In outline:
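Primary human lung fibroblast culture, 24 h compound exposure; ELISA read-out of bFGF. Positive-direction fit vs DMSO baseline. Cytotoxicity: SRB stain (0.1% SRB, 10% TCA fixation, 560 nm) in parallel wells.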

Chain of Estrogen receptor beta (Homo sapiens) (Q92731 whole entry, looked up, the tested form may be a part): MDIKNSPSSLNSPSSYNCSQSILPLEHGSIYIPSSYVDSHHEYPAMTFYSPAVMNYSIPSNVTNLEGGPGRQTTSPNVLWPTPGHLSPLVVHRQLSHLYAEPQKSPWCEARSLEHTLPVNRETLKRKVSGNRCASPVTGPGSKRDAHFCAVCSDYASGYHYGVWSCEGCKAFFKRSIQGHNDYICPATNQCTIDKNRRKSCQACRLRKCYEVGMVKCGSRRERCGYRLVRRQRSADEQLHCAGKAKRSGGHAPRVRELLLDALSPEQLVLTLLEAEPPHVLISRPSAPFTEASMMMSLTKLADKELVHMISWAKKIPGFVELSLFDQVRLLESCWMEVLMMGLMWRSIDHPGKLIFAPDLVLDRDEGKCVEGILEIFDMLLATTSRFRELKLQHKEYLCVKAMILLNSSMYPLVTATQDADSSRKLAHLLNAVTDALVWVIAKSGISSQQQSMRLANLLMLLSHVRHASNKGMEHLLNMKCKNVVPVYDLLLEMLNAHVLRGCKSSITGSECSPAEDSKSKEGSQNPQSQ
Chain of Retinoic acid receptor RXR-alpha (Homo sapiens) (P19793 whole entry, looked up, the tested form may be a part): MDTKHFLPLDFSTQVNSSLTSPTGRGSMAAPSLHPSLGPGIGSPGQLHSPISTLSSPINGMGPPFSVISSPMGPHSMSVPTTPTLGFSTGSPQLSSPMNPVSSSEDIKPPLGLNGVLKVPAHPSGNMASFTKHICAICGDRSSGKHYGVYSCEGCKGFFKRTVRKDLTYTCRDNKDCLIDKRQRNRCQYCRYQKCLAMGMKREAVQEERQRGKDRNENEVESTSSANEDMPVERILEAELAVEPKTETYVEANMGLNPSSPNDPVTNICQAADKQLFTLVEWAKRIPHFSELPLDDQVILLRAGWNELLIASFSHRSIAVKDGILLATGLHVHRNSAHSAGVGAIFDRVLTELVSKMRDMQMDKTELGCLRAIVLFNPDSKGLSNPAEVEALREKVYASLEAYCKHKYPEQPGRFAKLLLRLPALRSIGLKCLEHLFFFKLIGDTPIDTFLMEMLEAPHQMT
Chain of Nuclear receptor subfamily 1 group I member 2 (Homo sapiens) (O75469 whole entry, looked up): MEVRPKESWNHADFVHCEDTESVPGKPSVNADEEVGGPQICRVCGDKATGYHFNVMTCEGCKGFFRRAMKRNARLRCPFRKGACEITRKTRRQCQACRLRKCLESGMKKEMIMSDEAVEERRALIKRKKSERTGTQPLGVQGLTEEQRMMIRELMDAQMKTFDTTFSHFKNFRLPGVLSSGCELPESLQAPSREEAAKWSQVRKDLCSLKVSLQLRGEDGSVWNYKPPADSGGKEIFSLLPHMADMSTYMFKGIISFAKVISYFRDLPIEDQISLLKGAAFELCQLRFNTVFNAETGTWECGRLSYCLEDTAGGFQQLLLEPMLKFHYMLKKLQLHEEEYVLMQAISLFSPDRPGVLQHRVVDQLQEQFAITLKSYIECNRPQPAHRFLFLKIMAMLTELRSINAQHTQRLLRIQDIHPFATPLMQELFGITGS
Chain of human Norepinephrine Transporter (NET), SLC6A2 (gene 6530) (P23975 whole entry, looked up): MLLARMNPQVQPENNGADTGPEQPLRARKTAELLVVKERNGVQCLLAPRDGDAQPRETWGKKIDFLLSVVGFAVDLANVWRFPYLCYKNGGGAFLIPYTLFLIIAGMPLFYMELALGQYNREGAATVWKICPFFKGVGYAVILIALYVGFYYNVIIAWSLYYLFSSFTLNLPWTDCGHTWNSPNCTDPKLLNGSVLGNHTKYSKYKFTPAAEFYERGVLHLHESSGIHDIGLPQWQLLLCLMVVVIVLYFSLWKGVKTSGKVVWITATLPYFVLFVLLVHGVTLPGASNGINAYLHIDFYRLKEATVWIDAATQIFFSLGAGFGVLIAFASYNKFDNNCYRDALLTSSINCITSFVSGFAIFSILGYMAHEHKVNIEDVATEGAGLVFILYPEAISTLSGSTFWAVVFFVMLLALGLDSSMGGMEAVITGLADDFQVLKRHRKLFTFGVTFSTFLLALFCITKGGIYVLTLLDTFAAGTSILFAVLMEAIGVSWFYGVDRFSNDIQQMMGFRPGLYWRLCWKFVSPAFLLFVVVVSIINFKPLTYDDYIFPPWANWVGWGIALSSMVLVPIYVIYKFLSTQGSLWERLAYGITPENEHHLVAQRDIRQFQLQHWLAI
Chain of Estrogen receptor (Homo sapiens) + Estrogen receptor beta (Homo sapiens) (P03372 whole entry, looked up, the tested form may be a part): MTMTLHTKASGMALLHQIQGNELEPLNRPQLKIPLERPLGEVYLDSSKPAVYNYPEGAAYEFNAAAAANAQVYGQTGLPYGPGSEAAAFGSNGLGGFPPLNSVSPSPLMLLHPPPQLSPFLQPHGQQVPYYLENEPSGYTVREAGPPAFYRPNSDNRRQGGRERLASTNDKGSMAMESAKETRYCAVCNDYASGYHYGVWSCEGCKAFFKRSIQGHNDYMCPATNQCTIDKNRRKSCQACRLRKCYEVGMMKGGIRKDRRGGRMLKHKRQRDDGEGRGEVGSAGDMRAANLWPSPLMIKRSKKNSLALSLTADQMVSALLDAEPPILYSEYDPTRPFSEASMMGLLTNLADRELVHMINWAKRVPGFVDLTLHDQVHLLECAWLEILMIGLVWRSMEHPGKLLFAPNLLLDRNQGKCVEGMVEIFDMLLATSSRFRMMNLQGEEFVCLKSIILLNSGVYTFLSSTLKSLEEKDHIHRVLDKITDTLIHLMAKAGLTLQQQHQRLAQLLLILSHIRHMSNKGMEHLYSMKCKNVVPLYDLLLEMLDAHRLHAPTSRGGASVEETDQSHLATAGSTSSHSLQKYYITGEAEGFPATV
Chain of Estrogen receptor (Homo sapiens) + Estrogen receptor beta (Homo sapiens) (Q92731 whole entry, looked up, the tested form may be a part): as the sequence (Q92731 whole entry, looked up, the tested form may be a part) above
Chain of Peroxisome proliferator-activated receptor gamma (Homo sapiens) (P37231 whole entry, looked up): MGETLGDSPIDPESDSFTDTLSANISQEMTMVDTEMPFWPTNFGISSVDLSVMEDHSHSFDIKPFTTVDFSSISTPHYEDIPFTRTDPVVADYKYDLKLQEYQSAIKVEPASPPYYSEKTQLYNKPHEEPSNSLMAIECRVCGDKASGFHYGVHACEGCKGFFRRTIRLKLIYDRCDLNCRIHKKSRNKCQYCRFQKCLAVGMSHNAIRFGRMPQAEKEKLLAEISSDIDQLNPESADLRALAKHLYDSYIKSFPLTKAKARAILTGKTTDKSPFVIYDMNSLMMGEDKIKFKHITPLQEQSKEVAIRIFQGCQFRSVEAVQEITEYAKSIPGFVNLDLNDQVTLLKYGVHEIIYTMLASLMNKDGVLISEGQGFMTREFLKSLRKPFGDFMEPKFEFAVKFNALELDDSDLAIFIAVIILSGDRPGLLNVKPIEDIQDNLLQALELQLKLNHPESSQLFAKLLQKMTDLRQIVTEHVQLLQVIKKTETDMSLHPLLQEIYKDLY

Consider `CCO[Si](CCCN)(OCC)OCC`, for which the outcome in assay [1] was inactive.

For `CCOC(=O)c1ccccc1`, the outcome in assay [2], in assay [3], in [4], in assay [5], in assay [6] and in [7] was inactive.

A word on the AC50: it is the concentration at which the activity in the assay is half-maximal. Consider `COc1ccc2ccccc2c1`, for which, in assay [8], the concentration at half-maximal activity (AC50) was 25 µM (active).

`Cc1c(C(N)=O)cc([N+](=O)[O-])cc1[N+](=O)[O-]`: the result in assay [9] was inactive.

As for `Cc1ccnc(N)c1`, in assay [10], the outcome was inactive.

As for `OC(C(F)(F)F)(C(F)(F)F)C(O)(C(F)(F)F)C(F)(F)F`, the result in assay [11] and in assay [20] was inactive. Moreover, the AC50 in assay [12] was 9.13 µM (active) and 9.49 µM (active); in [13], 37 µM (active) and 28.2 µM (active); in [14] it was 31 µM (active) and 24 µM (active); in assay [15], 45.7 µM (active) and 41.7 µM (active); in [16], 46.2 µM (active) and 45.7 µM (active); in assay [17], 41 µM (active) and 39.5 µM (active). The concentration at half-maximal activity (AC50) was 26.7 µM (active) and 22.3 µM (active) in [18]; 46 µM (active) and 48.1 µM (active) in assay [19].
